# Test results reported in PubChem BioAssay AID1508622 (National Center for Advancing Translational Sciences (NCATS), 2021).
# Unmarked numbers belong to inactive results. The source made the active and inactive calls. Calls follow the shape of the dose curve; as a rule, active = well fitted activation curve with a large enough effect; inconclusive = small, poorly fitted or top-dose-only effect; inactive = no such curve, though single readings can be large or run the other way.
# Test: Confirmatory qHTS for Identification of Small Molecule Activators of Huntingtin-Antisense Promoter Activity
# Settings: HEK293 HTT-AS promoter firefly luciferase reporter, 24 h; series mostly up to 57.5 µM; activity change, positive = activation: at the top concentration
# Summary of the method: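 Activity normalized between vehicle control (0%) and zero RLU (-100%) from firefly luminescence (Dual-Glo). Compounds, up to 57.5 uM final, incubated 24 h at 37C on HEK293 reporter cells plated 24 h earlier.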
# Potency is read from the fitted curve at half-maximal effect.
Compound,"activity change, positive = activation",Potency
COc1ccc(C(C)n2c(C)c3c(C)nnc(C)c3c2C)cc1 (stereo not drawn),-16.4%,–
Cc1cc(C)c(S(=O)(=O)NCCc2csc3nc(-c4ccc(Cl)cc4)nn23)c(C)c1,-37.2%,–
Cc1ccc(C)c(NC(=O)CSc2nnc(-c3cc4occc4n3C)n2-c2ccccc2C)c1,-19.7%,–
Cc1cccc(CNC(=O)C2CCN(S(=O)(=O)c3ccc4c(c3)CCCN4C(=O)C3CCC3)CC2)c1,-40.3%,–
COc1ccc(NC(=O)Cn2c(=O)oc3cc(S(=O)(=O)N4CCCCCC4)ccc32)cc1OC,-69%,–
Cc1nc(-c2ccc(S(=O)(=O)Nc3ccc(C)c(N(C)C)c3)cc2)co1,-93.7%,–
CCOc1ccc(-n2ccnc2SCC(=O)Nc2cc(C)ccc2C)cc1,-58.9%,–
O=C(C=Cc1ccc(O)cc1)c1ccc(O)cc1O,17.4%,–
CN(C)Cc1ccc(-c2nc3cccc4c3n2CCNC4=O)cc1,–,30.1 µM (active)
CC(=O)N1CCCc2cc(S(=O)(=O)N(C)CC(=O)Nc3ccc(Cl)cc3C)ccc21,-44.5%,–
CCN(c1ccccc1)S(=O)(=O)c1c(-c2ccc(C)cc2)csc1C(=O)OC,-32.5%,–
COc1ccc(OC)c(CNS(=O)(=O)c2ccc3[nH]c4c(c3c2)CCCCC4)c1,-83.3%,–
COc1ccc(NC(=O)c2ccc(-c3nc(CSc4ccccc4)c(C)o3)cc2)cc1OC,-38.6%,–
CCOc1ccc(C(=O)NCc2ccc3c(c2)CCN3C(=O)c2ccccc2)cc1,-14.1%,–
CC(=O)c1ccc(N2CCN(c3ncnc4onc(C)c34)CC2)cc1,-93.4%,–
Cc1nc2nncn2c(NCc2ccc(Cl)cc2)c1C,-93.3%,–
Cc1nc(-c2ccc(F)cc2)sc1CCNC(=O)c1ccc(C(C)(C)C)cc1,-10%,–
CC=C1NC(=O)[C@H]2CSSCCC=C[C@H](CC(=O)N[C@H](C(C)C)C(=O)N2)OC(=O)[C@H](C(C)C)NC1=O,-3.47%,–
CCn1c(SCc2ccc(F)cc2Cl)nc(=O)c2c(C(=O)OC)cc(C3CC3)nc21,-31.5%,–

Compound,"activity change, positive = activation",Potency
O=c1cc(-c2ccccc2)oc2cc(O)cc(O)c12,–,26.9 µM (active)
Cc1ccc(-c2ncn(-c3ccc(Nc4nccc(-c5cccc(N6CCOCC6)c5)n4)cc3)n2)cn1,-91.3% [at 115 µM],–
CCCCN(C)CCCNC(=O)Cn1ncc2c3ccccc3n(Cc3ccccc3F)c2c1=O,-4.68%,–
COc1cc(NS(=O)(=O)c2ccc3c(c2)CCCN3C(C)=O)cc(OC)c1OC,-94.9%,–
Cc1cccc(N2CCN(C(=O)C3CCN(S(=O)(=O)c4c(C)noc4C)CC3)CC2)c1C,-52.4%,–
O=C1CSC2(C(=O)N(Cc3cccc(C(F)(F)F)c3)c3ccccc32)N1c1ccc(F)c(F)c1 (stereo not drawn),-57.6%,–
COc1cc(C2CC(=O)c3c([nH]c(C(=O)OCc4ccc(C)cc4)c3C)C2)cc(OC)c1OC (stereo not drawn),-56.6%,–
CCc1ccc(OCC2c3cc(OC)c(OC)cc3CCN2C(=O)COc2ccccc2)cc1 (stereo not drawn),-22.3%,–
CCc1cccc(C)c1NC(=O)CCCN1C(=O)C(c2ccccc2)Oc2cccnc21 (stereo not drawn),-17.7%,–
CCOc1ccc(S(=O)(=O)N(C(=O)c2ccncc2)c2ccc3oc(C)c(C(=O)OC)c3c2)cc1,-93.4%,–
CC(C)c1ccc(NC(=O)c2ccc(F)c(S(=O)(=O)N3CCc4ccccc43)c2)cc1,-31.5%,–
CCOc1ccccc1CNC(=O)c1ccc2nc(Cc3ccc(OC)cc3)oc2c1,-20.2%,–
CCOc1ccc(S(=O)(=O)N(C(C)=O)c2ccc3oc(C)c(C(=O)OC)c3c2)cc1,-92.6%,–
Cn1c(=O)n(C)c2cc(NS(=O)(=O)c3ccc(C(C)(C)C)cc3)c(NCc3ccccc3)cc21,-50.6%,–
CC(C)(C)OC(=O)N1CCC(c2c(C(=O)N3CCC(c4ccccc4)C3)cnn2-c2ccc(Cl)cc2)CC1 (stereo not drawn),-38.3%,–
CCc1ccc(NC(=O)Nc2cn(C)c(=O)c3ccccc23)cc1,-34.6%,–
Cc1cc(NC(=O)Cn2c(=O)oc3cc(S(=O)(=O)N4CCCC4)ccc32)ccc1Br,-28.5%,–
O=c1[nH]c2ccc(NCc3ccc(-c4ccccc4)o3)cc2[nH]1,-25.6%,–
COc1cccc(C2=CC(c3cc(Br)ccc3F)n3nnnc3N2)c1 (stereo not drawn),-35.3%,–
